Assay [1] in a line: qHTS assay for small molecule agonists of the p53 signaling pathway - cell viability (AID 651633; calls by dose curve; also: nearly all actives have a fitted effect of over 30% in size; also: potency is read from the fitted curve at half-maximal effect). Put shortly: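 Viability counter-read: CellTiter-Glo luminescence (30 min, room temperature) in the same p53RE-bla plates. These plates had been exposed to compounds for 16 h at 37 C.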
Assay [2] in a line: qHTS assay to test for compound auto fluorescence at 460 nm (blue) in HEK293 cells (AID 720678). The gist of the method:
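Blue-channel (Ex/Em 405/460 nm) intensity measured in HEK293 cultures after overnight compound exposure at 37C; signal expressed relative to triamterene. Cells plated 2,000 per well in 10% dialyzed FBS medium and allowed 4-5 hr to attach.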

A short description of assay [3]: qHTS assay to test for compound auto fluorescence at 590 nm (red) in HEK293 cells (AID 720679). Put shortly:
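Red-channel autofluorescence (Ex/Em 540/590 nm; Rose Bengal sodium reference) was measured after overnight 37C, 5% CO2 exposure of attached HEK293 cells, 2,000 per well in medium with 10% dialyzed FBS.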

The nature of assay [4]: qHTS assay to test for compound auto fluorescence at 535 nm (green) in HepG2 cell free culture (AID 720686). In general terms: Quantitative high-throughput screening tests each substance at several concentrations.
Assay [5] is described as follows: qHTS assay to test for compound auto fluorescence at 460 nm (blue) in HepG2 cells (AID 720687). Put shortly: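 Blue-channel autofluorescence (Ex/Em 405/460 nm, triamterene-equivalent) was measured after 1 hr compound exposure at 37 C, 5% CO2. Cells were HepG2, plated overnight at 37 C in MEM plus 10% FBS.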
Assay [6] is described as follows: qHTS assay to identify small molecule antagonists of the glucocorticoid receptor (GR) signaling pathway - cell viability counter screen (AID 720693). Also: nearly all actives have a fitted effect of over 55% in size. Also: potency is read from the fitted curve at half-maximal effect.
Assay [7] is described as follows: qHTS assay to identify small molecule antagonists of the androgen receptor (AR) signaling pathway - cell viability counter screen (AID 743033; also: nearly all actives have a fitted effect of over 45% in size).
Assay [8] is described as follows: qHTS assay to identify small molecule antagonists of the thyroid receptor (TR) signaling pathway - cell viability counter screen (AID 743064). Also: nearly all actives have a fitted effect of over 50% in size. Also: potency is read from the fitted curve at half-maximal effect. Put shortly: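 GH3.TRE-Luc cells, 4 h pre-plating; cpd + T3 1 nM final; 37 °C 23.5 h; CellTiter-Fluor 30 min; fluorescence read.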
Assay [9] deals with thyroid hormone receptor (rat, GH3 cells). Kind of assay: qHTS assay to identify small molecule agonists of the thyroid receptor (TR) signaling pathway (AID 743066; calls by dose curve).
The nature of assay [10]: qHTS assay to identify small molecule antagonists of the estrogen receptor alpha (ER-alpha) signaling pathway - cell viability counter screen (AID 743074; calls by dose curve;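 also: HEK293 cells carrying ER-alpha-UAS-bla reporter stimulated with 17beta-estradiol; nearly all actives have a fitted effect of over 45% in size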; also: potency is read from the fitted curve at half-maximal effect).
Assay [11] deals with Estrogen receptor (Homo sapiens) (UniProt P03372). Kind of assay: qHTS assay to identify small molecule agonists of the estrogen receptor alpha (ER-alpha) signaling pathway (AID 743075; calls by dose curve;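 also: HEK293 GripTite cells with ER-alpha and UAS-driven beta-lactamase reporter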).
Sequence of Estrogen receptor (Homo sapiens) (P03372 whole entry, looked up): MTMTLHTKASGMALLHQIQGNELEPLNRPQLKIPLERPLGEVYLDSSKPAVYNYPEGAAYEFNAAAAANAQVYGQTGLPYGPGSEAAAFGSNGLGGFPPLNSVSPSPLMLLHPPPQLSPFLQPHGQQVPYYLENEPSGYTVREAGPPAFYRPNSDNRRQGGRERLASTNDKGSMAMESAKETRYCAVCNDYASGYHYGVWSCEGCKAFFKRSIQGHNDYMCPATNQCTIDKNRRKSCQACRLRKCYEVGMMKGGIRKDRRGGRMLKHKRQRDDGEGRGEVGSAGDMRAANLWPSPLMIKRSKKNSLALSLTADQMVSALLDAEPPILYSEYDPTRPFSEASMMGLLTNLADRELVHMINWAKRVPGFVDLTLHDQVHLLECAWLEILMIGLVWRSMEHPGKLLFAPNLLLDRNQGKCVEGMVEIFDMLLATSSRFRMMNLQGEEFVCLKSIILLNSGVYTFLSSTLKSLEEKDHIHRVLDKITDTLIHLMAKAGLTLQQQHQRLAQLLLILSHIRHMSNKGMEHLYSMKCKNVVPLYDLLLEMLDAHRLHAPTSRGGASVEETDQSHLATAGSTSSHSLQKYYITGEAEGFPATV
Assay [12] shares this target. Kind of assay: qHTS assay to identify small molecule agonists of the estrogen receptor alpha (ER-alpha) signaling pathway using the BG1 cell line (AID 743079). Also: nearly all actives have a fitted effect of over 20% in size.
The target in assay [13] is Peroxisome proliferator-activated receptor gamma (Homo sapiens) (UniProt P37231). Kind of assay: qHTS assay to identify small molecule agonists of the peroxisome proliferator-activated receptor gamma (PPARg) signaling pathway (AID 743094; active = well fitted activation curve with a large enough effect in the signal ratio in the repeat runs, not every such curve was filed as active; the % refers to the signal ratio). Put shortly: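 Agonist activity was taken from a beta-lactamase reporter (FRET substrate, 1 h at room temperature) in HEK293H cells carrying a PPARg UAS-bla construct. Compounds in DMSO were incubated 17 h at 37C after a 5 h cell pre-incubation.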
Sequence of Peroxisome proliferator-activated receptor gamma (Homo sapiens) (P37231 whole entry, looked up): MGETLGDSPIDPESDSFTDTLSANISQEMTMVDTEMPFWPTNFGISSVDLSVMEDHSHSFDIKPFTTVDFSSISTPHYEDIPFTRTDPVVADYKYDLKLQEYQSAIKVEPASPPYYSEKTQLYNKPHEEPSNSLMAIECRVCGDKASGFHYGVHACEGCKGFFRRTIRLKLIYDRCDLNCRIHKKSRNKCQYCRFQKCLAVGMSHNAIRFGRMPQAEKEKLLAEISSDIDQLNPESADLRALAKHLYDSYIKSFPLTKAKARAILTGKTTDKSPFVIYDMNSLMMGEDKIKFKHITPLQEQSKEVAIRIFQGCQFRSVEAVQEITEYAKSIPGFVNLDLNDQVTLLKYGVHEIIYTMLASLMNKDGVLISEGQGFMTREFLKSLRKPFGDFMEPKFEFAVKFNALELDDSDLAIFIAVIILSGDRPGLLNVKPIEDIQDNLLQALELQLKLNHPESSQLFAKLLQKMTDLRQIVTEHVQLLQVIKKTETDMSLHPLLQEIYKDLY

Assay [14] can be described thus: qHTS assay to test for compound auto fluorescence at 590 nm (red) in HepG2 cells (AID 720674). Put shortly:
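Red autofluorescence (Ex/Em 540/590 nm, Rose Bengal sodium equivalents) was measured in HepG2 cells, 2,000 per well in MEM plus 10% FBS, plated overnight at 37 C. Readings were taken 1 hr after adding 23 nL compound or DMSO, at 37 C and 5% CO2.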

The nature of assay [15]: qHTS assay for identifying genotoxic compounds that show differential cytotoxicity against isogenic chicken DT40 cell lines with known DNA damage response pathways - Rev3 mutant cell line (AID 743014). Also: nearly all actives have a fitted effect of over 55% in size. Also: potency is read from the fitted curve at half-maximal effect.
Assay [16] is described as follows: qHTS assay for identifying genotoxic compounds that show differential cytotoxicity against isogenic chicken DT40 cell lines with known DNA damage response pathways - wild type cell line (AID 743012). Also: nearly all actives have a fitted effect of over 60% in size. Also: potency is read from the fitted curve at half-maximal effect. Put shortly:
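Viability by ATP luminescence (CellTiter-Glo, 30 min RT) after 40 h compound treatment at 37 C/5% CO2, using 300 parental DNA repair-proficient DT40 cells per well.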

In assay [17] the target is Acetylcholinesterase (Homo sapiens) (UniProt P22303). The experiment in a line: Acetylcholinesterase (AChE) small molecule antagonists: enzyme-based qHTS assay (AID 1347397; calls by dose curve; also: nearly all actives have a fitted effect of over 55% in size). The following applies: Potency: AChE enzyme activity inhibition; outcome: AChE enzyme activity inhibition. The gist of the method: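 First, recombinant human AChE (50 mU/mL as dispensed) received test compound or DMSO. Second, plates stood 30 min at room temperature. Third, DTNB and acetylthiocholine were added, followed by 10 min at room temperature and colorimetric detection.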
Sequence of Acetylcholinesterase (Homo sapiens) (P22303 whole entry, looked up): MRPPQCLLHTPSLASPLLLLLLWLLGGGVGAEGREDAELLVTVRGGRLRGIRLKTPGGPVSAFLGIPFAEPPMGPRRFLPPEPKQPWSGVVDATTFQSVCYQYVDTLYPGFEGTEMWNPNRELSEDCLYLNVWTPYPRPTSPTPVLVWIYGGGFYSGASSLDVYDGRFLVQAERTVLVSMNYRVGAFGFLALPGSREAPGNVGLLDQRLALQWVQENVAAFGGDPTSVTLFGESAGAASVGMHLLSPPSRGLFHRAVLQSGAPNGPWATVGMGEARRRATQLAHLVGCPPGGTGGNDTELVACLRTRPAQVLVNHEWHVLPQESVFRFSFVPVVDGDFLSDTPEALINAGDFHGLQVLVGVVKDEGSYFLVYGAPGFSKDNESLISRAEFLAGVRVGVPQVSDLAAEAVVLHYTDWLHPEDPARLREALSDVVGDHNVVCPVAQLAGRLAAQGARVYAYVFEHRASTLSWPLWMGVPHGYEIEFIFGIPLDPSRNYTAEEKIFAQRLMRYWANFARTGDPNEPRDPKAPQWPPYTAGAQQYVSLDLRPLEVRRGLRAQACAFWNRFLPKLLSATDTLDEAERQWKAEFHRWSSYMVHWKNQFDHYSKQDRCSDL

Assay [18] has the same target. Kind of assay: Acetylcholinesterase (AChE) small molecule antagonists: fluorescence cell-based qHTS assay (AID 1347398; calls by dose curve; also: nearly all actives have a fitted effect of over 50% in size). Conditions: Potency: AChE activity; outcome: AChE activity. The gist of the method:
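Homogeneous quantitative HTS format. SH-SY5Y cells seeded at 2,000 per well settle overnight at 37 C. Compound pretreatment runs 30 min (37 C, 5% CO2); substrate/probe mix then reacts 40 min at RT before reading 490/520 nm.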

Assay [19] concerns the target Nuclear receptor subfamily 1 group I member 2 (Homo sapiens) (UniProt O75469). Kind of assay: CYP3A4 induction through human pregnane X receptor (PXR) by small molecules, qHTS assay (AID 1346984). Also: nearly all actives have a fitted effect of over 40% in size. Put shortly: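 Read-out is luminescence after One-Glo addition, following a 3 hr, 37C incubation with Luciferin-IPA CYP3A4 substrate (3uM final). Before that, compounds were on DPX-2 cells (HepG2 co-transfected with PXR element plus CYP3A4-promoter luciferase) for 24 hr at 37C.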

The target is the same in assay [20]. Kind of assay: Human pregnane X receptor (PXR) activation by small molecules, qHTS assay (AID 1346985). Also: nearly all actives have a fitted effect of over 40% in size. The gist of the method: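 DPX-2 cells (HepG2 co-transfected with a PXR response element and a CYP3A4-promoter luciferase construct) were seeded at 2,000 per well, rested 5 hr at 37C, then exposed to DMSO-dissolved compounds for 24 hr. Activation was read as luciferase luminescence.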

Records with an inconclusive call do not appear. Activity calls are given as the source filed them. Unless noted, calls follow the shape of the dose curve; as a rule, active = well fitted curve in the direction sought with a large enough effect in the repeat runs; inconclusive = weak or mixed curves; inactive = no such curve, though single readings can be large; an effect the other way counts as inactive or inconclusive.

Turning to `COc1cc(C[C@H](C)N)c(OC)cc1C`, the Potency entry in assay [1], in assay [2], in assay [4], in assay [5], in assay [6] and in assay [7] was “inactive” each time. For the same compound, the Potency result in assay [8], in [9], in [10], in [11], in assay [12] and in assay [13] was “inactive” in each case. The outcome in assay [3] was inactive.
In the case of `Cc1nnc2n1-c1sc(Br)cc1C(c1ccccc1Cl)=NC2`, the Potency entry in [1], in assay [5], in assay [6], in assay [15], in assay [7] and in assay [9] was “inactive” each time. Moreover, the Potency result in [10], in assay [11] and in [13] was “inactive” throughout. The compound was classed as inactive in assay [14] and in assay [3]. The Potency in [8] is 21.1 µM (active).
In the case of `COc1ccc(OC)c(C[C@H](C)N)c1`, the outcome in assay [14] and in assay [3] was inactive. For the same compound, the Potency entry in [2], in assay [4], in assay [16], in [15], in assay [7] and in assay [8] was “inactive” throughout. The Potency entry in assay [11], in assay [12] and in assay [13] was “inactive” throughout.
Take `Clc1cc(Cl)c(Cl)cc1Cl`: the Potency result in [17] and in assay [18] was “inactive” in each case.
On to `C[C@]12CC[C@H]3[C@@H](CCC4=CC(=O)CC[C@@]43C)[C@@H]1CC[C@H]2O`, for which the Potency entry in [1], in assay [2], in [4], in assay [5], in assay [6] and in assay [9] was “inactive” throughout. Moreover, the Potency entry in assay [10], in assay [13] and in assay [19] was “inactive” in each case. The compound was called inactive in assay [14] and in assay [3]. In addition, the Potency in [16] was 23.7 µM (active).
With `CO[C@H]1[C@@H](O)C[C@H](O[C@H]2[C@@H](O)C[C@H](O[C@H]3[C@@H](O)C[C@H](O[C@H]4CC[C@@]5(C)[C@H](CC[C@@H]6[C@@H]5C[C@@H](O)[C@]5(C)[C@@H](C7=CC(=O)OC7)CC[C@]65O)C4)O[C@@H]3C)O[C@@H]2C)O[C@@H]1C`, the Potency is 0.0841 µM (active) in assay [1], 0.756 µM (active) in assay [6], 0.531 µM (active) in [16] and 0.668 µM (active) in assay [15]. Besides, the call in assay [14] and in assay [3] was inactive. Moreover, the Potency entry in assay [2], in assay [4], in [5], in assay [8], in assay [9] and in assay [11] was “inactive” throughout. Further, the Potency result in assay [19] and in [20] was “inactive” each time.
Regarding `O=c1c2ccccc2[se]n1-c1ccccc1`, the compound was called inactive in assay [14] and in [3]. The Potency entry in [2], in assay [4] and in assay [11] was “inactive” each time. The results for the Potency in assay [16], in assay [15] and in assay [8] were 5.31 µM (active), 8.41 µM (active) and 23.7 µM (active), respectively.
`C[C@H]1CC[C@]2(NC1)O[C@H]1C[C@H]3[C@@H]4CC[C@H]5C[C@@H](O)CC[C@]5(C)[C@H]4CC[C@]3(C)[C@H]1[C@@H]2C`: the result in assay [14] and in assay [3] was inactive. For the same compound, the Potency entry in assay [2], in assay [4], in [5], in assay [6], in assay [15] and in assay [7] was “inactive” throughout. Moreover, the Potency result in [9], in assay [10], in [11], in [12], in [13] and in assay [19] was “inactive” throughout. Further, the Potency result in assay [20] is “inactive”.
In the case of `Brc1ccc(Oc2ccc(Br)cc2)cc1`, the Potency result in assay [17] and in assay [18] was “inactive” in each case.
`COc1cc2c(cc1OC)[C@@H]1CC(=O)[C@@H](CC(C)C)CN1CC2`: in [18], the Potency entry was “inactive”.
`COc1ccc(C)cc1N`: the Potency result in [17] and in [18] was “inactive” throughout.
`CCCCCc1cc(O)c2c(c1)OC(C)(C)c1ccc(C)cc1-2`: the result in assay [14] was inactive. Moreover, the Potency entry in [2], in assay [4], in assay [5] and in assay [7] was “inactive” throughout. Also, the Potency in [16] is 9.44 µM (active); in [15] it was 11.9 µM (active); in assay [8], 13.3 µM (active); in assay [10], 23.9 µM (active).
